Potency and affinity values are given separately.
How the values were obtained:
[1] = test system: Staphylococcus aureus; settings: Concentration 20 uM; ASSAY_TEST Inhibition of Bacterial Growth; detection method Absorption (OD600); MEDIA CAMHB; plate type 384well; NBS; CORNING #3640; time 18 hr
[2] = test system: Escherichia coli; settings: Concentration 20 uM; ASSAY_TEST Inhibition of Bacterial Growth; detection method Absorption (OD600); MEDIA CAMHB; plate type 384well; NBS; CORNING #3640; time 18 hr

Compound | Inhibition [1] [%] | Inhibition [2] [%]
CCOc1ccccc1NC(C)C(=O)Nc1cc(C(F)(F)F)ccc1N1CCOCC1 (stereo not drawn) | 15.12 | 7.27
O=C(NC1CC1)c1ccc(N2CCC(Cc3ccccc3)CC2)nc1 | 20.17 | 11.23
O=C(CCC1CCCCC1)Nc1cccc(-c2nnc(-c3ccco3)o2)c1 | 8.68 | 8.91
Cl.Cn1ccnc1CNCCS(=O)(=O)c1cccc(Nc2ccc(-c3cccc(F)c3)cn2)c1 | 24.8 | 8.19
COc1cc(CN2CCC3(C=Cc4ccccc43)CC2)cc2c1OCO2 | -1.3 | -2.88
Cc1noc(C)c1C(=O)N1CCCC(c2[nH]c3c(C)cccc3c2-c2ccncc2)C1 (stereo not drawn) | 19.72 | 12.41
Nc1nccc2ccc(-c3ccc4nccn4c3)cc12 | 24.43 | 1.05
NC(=O)c1cc(-c2ccsc2)ccc1OCCOc1ccccc1 | 14.87 | 5.41
COc1ccc(C2=NCCN2)cc1-c1cn(-c2cccc(C3=NCCN3)c2)nn1.O=C(O)C(F)(F)F.O=C(O)C(F)(F)F | 20.97 | 10.7

Source: ChEMBL document CHEMBL4513149, “CO-ADD screening of MMV (CH) - MMV compounds” (2021)
